Experimental findings from PubChem BioAssay (NCATS) are described below.

Records with an inconclusive call do not appear. Calls of active or inactive are those of the source. Unless noted, the call rests on the fitted dose curve; in most records, active means well fitted curve in the direction sought with a large enough effect; inconclusive means small, poorly fitted or top-dose-only effect, or another doubt; inactive means no such curve, though single readings can be large; an effect the other way counts as inactive or inconclusive.

Assay [1] is described as follows: NS1 protein of Zika virus - qHTS assay to identify small molecule inhibitors in human HEK 293 cells (AID 1347053). Further: nearly all actives have a fitted effect of over 55% in size. Further: potency means the concentration at half of the fitted maximal effect. An outline of the steps:
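Readout was TR-FRET using paired anti-NS1 antibodies after 24 h infection of HEK 293 cells with ZIKV MR766 (MOI = 0.5). Compound preceded virus by 1 h; reduced signal reflects lower NS1 expression.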
On the technique in general: qHTS replaces the single test concentration by a dilution series.

Assay [2] in a line: qHTS of pediatric cancer cell lines to identify multiple opportunities for drug repurposing: Primary screen for TC32 cells (AID 1347089). Further: nearly all actives have a fitted effect of over 60% in size. Further: potency means the concentration at half of the fitted maximal effect. An outline of the steps:
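In the primary qHTS, MIPE compounds were tested at 11 concentrations (0.78 nM to 46 µM) and NPC compounds at 8 (0.59 nM to 46 µM) on TC32 cells for 48 h. CellTiter-Glo luminescence gave viability.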

A short description of assay [3]: qHTS of pediatric cancer cell lines to identify multiple opportunities for drug repurposing: Primary screen for DAOY cells (AID 1347090). Further: nearly all actives have a fitted effect of over 55% in size. Further: potency means the concentration at half of the fitted maximal effect. An outline of the steps:
(§1)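 Viability measured as metabolically active cells via CellTiter-Glo luminescence following 48 hours of compound exposure, 11-point dilutions in confirmatory testing. 500-1,000 cells/well plated 5 hours before dosing; controls were DMSO and 2.3 µM bortezomib.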

Assay [4] is described as follows: qHTS of pediatric cancer cell lines to identify multiple opportunities for drug repurposing: Primary screen for SJ-GBM2 cells (AID 1347091). Further: potency means the concentration at half of the fitted maximal effect. An outline of the steps:
as §1

Assay [5] is described as follows: qHTS of pediatric cancer cell lines to identify multiple opportunities for drug repurposing: Primary screen for A673 cells (AID 1347092). Further: nearly all actives have a fitted effect of over 45% in size. Further: potency means the concentration at half of the fitted maximal effect. A digest of the protocol:
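48 h compound exposure, A673, 500-1,000 cells/well, 37 degrees C/5% CO2. MIPE: 11-point, 0.78 nM-46 µM; NPC: 8-point, 0.59 nM-46 µM (final). Readout CellTiter-Glo luminescence after 15 min RT.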

Assay [6] is described as follows: Natriuretic polypeptide receptor (hNpr1) antagonism - Pilot counterscreen GloSensor control cell line (AID 1347045; calls by dose curve; further: series mostly up to about 38 µM). A digest of the protocol:
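Cells were first seeded and incubated overnight at 37C, then loaded with 2% GloSensor substrate for 2 h. Compounds were added for 30 min at room temperature, followed by a baseline read, 50 uM SNP and a final read after 20 min.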
A general note: Counterscreens check selectivity or assay interference.

Assay [7] deals with Atrial natriuretic peptide receptor 1 (Homo sapiens) (UniProt P16066). Nature of the assay: Natriuretic polypeptide receptor (hNpr1) antagonism - Pilot screen (AID 1347049; calls by dose curve;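 further: agonist-evoked cGMP luminescence read 20 min after hNppA addition; series mostly up to about 58 µM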). A digest of the protocol: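 cGMP-sensor HEK293/hNpr1 cells, 1500/well, plated overnight at 37C. 2% GloSensor reagent, 2 h RT. Compound (23 nL pin transfer) 30 min RT, baseline luminescence pre-read. 0.1 nM hNppA, 20 min RT, post-read.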

Assay [8] addresses Atrial natriuretic peptide receptor 2 (Homo sapiens) (UniProt P20594). Nature of the assay: Natriuretic polypeptide receptor (hNpr2) antagonism - Pilot subtype selectivity assay (AID 1347050; calls by dose curve). A digest of the protocol: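 Luminescence from a genetically encoded cGMP luciferase biosensor in hNpr2-expressing HEK293 cells is read before and 20 min after adding 1 nM hNppC. Test compounds, in interplate 1:5 titrations, are added 30-50 min ahead of the agonist.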

For assay [9], the target named is Parathyroid hormone/parathyroid hormone-related peptide receptor (Homo sapiens) (UniProt Q03431). Put plainly: qHTS for PTHR1 Agonists: Optimization Screen against the NCGC LOPAC library (AID 1347079).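 Further: GloSensor cAMP luminescence in HEK-293 GP2 cells expressing human PTHR1 with IBMX.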 A digest of the protocol: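 HEK-293 GP2 cells, PTHR1 + GloSensor cAMP; 3000 cells/well, o/n. Luciferin + IBMX 0.5mM each (stock), 1 hr 37C. Cpd titration, 1 hr 37C. Lum after 15 min RT. Ctrl M-PTH(1-15) top 10uM.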

A short description of assay [10]: qHTS of pediatric cancer cell lines to identify multiple opportunities for drug repurposing: Primary screen for SK-N-MC cells (AID 1347093). Further: potency means the concentration at half of the fitted maximal effect. A digest of the protocol:
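Metabolically active cells were quantified by ATP-dependent luminescence (CellTiter-Glo, 15 min at room temperature) following 48 h treatment. Cells had been plated at 500-1,000 per well and settled for 5 h beforehand.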

Parathyroid hormone/parathyroid hormone-related peptide receptor (Homo sapiens), sequence (Q03431 whole entry, looked up): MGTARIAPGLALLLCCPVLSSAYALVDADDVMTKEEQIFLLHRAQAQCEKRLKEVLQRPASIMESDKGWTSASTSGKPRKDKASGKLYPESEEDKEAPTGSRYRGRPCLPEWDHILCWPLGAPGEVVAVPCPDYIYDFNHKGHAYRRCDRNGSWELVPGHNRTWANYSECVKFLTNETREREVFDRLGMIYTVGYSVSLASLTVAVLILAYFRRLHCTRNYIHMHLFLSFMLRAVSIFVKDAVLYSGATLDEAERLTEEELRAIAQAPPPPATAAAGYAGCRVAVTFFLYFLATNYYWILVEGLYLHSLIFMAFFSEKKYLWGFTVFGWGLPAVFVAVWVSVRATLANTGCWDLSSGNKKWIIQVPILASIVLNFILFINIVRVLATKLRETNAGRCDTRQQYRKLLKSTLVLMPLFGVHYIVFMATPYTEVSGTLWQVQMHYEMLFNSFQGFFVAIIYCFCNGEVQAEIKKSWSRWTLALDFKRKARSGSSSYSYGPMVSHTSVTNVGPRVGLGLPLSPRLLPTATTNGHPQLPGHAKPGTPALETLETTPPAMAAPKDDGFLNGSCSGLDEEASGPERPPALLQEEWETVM
Atrial natriuretic peptide receptor 2 (Homo sapiens), sequence (P20594 whole entry, looked up): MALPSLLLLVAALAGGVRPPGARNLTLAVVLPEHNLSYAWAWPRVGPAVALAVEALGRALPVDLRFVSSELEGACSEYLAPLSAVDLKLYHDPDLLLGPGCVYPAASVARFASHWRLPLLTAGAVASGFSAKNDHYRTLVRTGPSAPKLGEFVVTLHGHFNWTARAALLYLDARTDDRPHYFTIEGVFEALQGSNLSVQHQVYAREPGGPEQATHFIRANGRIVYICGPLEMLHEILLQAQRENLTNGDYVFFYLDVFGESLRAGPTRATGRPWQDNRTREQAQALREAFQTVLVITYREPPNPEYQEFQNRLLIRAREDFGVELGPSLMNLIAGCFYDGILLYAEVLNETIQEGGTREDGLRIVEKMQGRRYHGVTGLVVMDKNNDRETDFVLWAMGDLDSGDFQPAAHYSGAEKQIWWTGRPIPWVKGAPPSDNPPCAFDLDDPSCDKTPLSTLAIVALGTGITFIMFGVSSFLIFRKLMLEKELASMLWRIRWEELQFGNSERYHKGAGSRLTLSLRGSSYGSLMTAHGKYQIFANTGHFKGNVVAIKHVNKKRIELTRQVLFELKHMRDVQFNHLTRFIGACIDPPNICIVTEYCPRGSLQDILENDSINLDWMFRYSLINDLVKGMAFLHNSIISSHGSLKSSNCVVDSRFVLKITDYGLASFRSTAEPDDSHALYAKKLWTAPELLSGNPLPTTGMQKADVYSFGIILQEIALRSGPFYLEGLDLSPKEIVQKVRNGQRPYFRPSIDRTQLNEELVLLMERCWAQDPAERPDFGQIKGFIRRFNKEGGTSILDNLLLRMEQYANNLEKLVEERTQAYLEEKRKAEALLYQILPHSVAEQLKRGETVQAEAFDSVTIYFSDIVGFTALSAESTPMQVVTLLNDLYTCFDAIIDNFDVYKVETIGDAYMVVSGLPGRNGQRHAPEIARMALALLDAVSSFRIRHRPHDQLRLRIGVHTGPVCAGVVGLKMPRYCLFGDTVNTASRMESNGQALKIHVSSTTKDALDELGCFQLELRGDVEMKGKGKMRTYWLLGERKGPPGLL
Atrial natriuretic peptide receptor 1 (Homo sapiens), sequence (P16066 whole entry, looked up): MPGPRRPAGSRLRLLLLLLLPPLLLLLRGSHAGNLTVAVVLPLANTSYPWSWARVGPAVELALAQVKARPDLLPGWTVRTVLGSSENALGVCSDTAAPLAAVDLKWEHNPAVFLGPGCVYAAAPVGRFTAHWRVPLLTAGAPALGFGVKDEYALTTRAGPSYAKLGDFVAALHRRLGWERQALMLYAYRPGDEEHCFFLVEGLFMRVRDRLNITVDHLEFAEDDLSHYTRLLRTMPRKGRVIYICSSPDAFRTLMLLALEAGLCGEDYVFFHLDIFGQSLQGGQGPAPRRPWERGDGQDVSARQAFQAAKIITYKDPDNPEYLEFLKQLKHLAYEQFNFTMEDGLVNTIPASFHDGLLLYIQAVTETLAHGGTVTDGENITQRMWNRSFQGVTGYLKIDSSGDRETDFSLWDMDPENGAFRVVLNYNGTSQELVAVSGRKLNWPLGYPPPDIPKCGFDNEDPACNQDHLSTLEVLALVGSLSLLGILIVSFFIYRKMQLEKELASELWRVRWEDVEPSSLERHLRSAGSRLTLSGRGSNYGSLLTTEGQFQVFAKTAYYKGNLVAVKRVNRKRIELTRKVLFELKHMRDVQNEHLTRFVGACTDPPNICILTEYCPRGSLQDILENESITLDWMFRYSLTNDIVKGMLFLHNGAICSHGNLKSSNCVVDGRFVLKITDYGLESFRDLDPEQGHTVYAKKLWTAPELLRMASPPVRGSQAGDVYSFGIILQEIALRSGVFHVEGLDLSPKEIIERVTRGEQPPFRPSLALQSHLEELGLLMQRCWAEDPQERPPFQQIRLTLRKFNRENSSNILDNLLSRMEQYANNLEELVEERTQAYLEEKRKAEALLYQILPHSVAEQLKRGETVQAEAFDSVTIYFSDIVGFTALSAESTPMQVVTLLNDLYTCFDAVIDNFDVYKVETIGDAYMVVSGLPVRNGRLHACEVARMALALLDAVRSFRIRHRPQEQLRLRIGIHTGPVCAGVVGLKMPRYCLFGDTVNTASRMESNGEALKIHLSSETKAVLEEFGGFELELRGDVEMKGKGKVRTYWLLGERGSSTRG

Take `O=C(Nc1ccc(Oc2ccnc3[nH]ccc23)c(F)c1)c1cccn(-c2ccc(F)cc2)c1=O`: the Potency result in assay [1], in assay [2] and in [3] was “inactive” each time. Besides, the Potency in assay [4] is 16600 nM (active).

As to `C=Cc1c(C)c2cc3nc(cc4[nH]c(cc5nc(cc1[nH]2)C(C)=C5CCC(=O)O)c(CCC(=O)OC)c4C)[C@@]1(C)C3=CC=C(C(=O)OC)[C@H]1C(=O)OC`, the Potency entry in assay [1] is “inactive”. Further, the Potency is 5870 nM (active) in assay [2], 187 nM (active) in [3], 590 nM (active) in assay [4] and 37.2 nM (active) in assay [5].

Turning to `CCOC(=O)N1CCN([N+]([O-])=NOc2ccc([N+](=O)[O-])cc2[N+](=O)[O-])CC1`, the Potency result in [1] and in assay [2] was “inactive” throughout. Moreover, the Potency in assay [3] was 18700 nM (active); in assay [4] it was 8330 nM (active); in [5], 9350 nM (active).

In the case of `Cc1ccc([N+](=O)[O-])cc1S(=O)(=O)N(C)N=Cc1cnc2ccc(Br)cn12`, the Potency in assay [1] was 118 nM (active); in [2], 82.9 nM (active); in assay [3] it was 235 nM (active); in assay [4], 118 nM (active); in [5], 7.4 nM (active).

`CCCCOc1ccc(C(=O)Nc2ccc(F)cc2F)cc1`: the Potency result in assay [1], in assay [2], in assay [3] and in assay [4] was “inactive” in each case.

`CC[C@]12C=CCN3CC[C@@]4(c5cc([C@@]6(C(=O)OC)C[C@H]7C[C@@H](C(C)(F)F)CN(Cc8c6[nH]c6ccccc86)C7)c(OC)cc5N(C)[C@H]4[C@@](O)(C(=O)OC)[C@H]1OC(C)=O)[C@@H]32`: the Potency in [1] is 7430 nM (active); in assay [2], 58.7 nM (active); in [3], 29.6 nM (active); in [4], 1 nM (active); in assay [5] it was 4.7 nM (active).

For the compound `C=C(C)[C@@H]1CC[C@]2(C(=O)O)CC[C@]3(C)[C@H](CC[C@@H]4[C@@]5(C)CC[C@H](O)C(C)(C)[C@@H]5CC[C@]43C)[C@@H]12`, the Potency entry in assay [1], in [2] and in assay [3] was “inactive” in each case. The Potency in assay [4] was 18700 nM (active).

As for `O=C(CCCCCCC(=O)Nc1cccnc1)NO`, the Potency result in assay [1] is “inactive”. Also, the Potency in assay [2] was 20800 nM (active); in assay [3] it was 14800 nM (active); in assay [4], 7430 nM (active); in assay [5], 11800 nM (active).

`CC[C@H]1OC(=O)[C@H](C)[C@@H](O[C@H]2C[C@@](C)(OC)[C@@H](O)[C@H](C)O2)[C@H](C)[C@@H](O[C@@H]2O[C@@H](C)C[C@H](N(C)C)[C@@H]2O)[C@](C)(O)C[C@@H](C)C(=O)[C@H](C)[C@@H](O)[C@]1(C)O`: the Potency entry in assay [1], in assay [2], in assay [3] and in [4] was “inactive” each time.

As to `C=C[C@@H]1CN2CCC1C[C@H]2[C@H](O)c1ccnc2ccc(OC)cc12` (stereo partly specified), the Potency entry in assay [1], in [2], in assay [3], in [4] and in [5] was “inactive” throughout.

On to `COc1ccc(Nc2nccc(NCCO)n2)cc1`, for which the Potency entry in assay [1], in assay [2], in assay [3], in [4] and in assay [5] was “inactive” each time.

As for `CCN(C(=O)c1c(O)c2c(Cl)cccc2n(C)c1=O)c1ccccc1`, the Potency entry in assay [1], in [2], in [3] and in assay [4] was “inactive” each time.

Regarding `COc1ccc2cc([S+]([O-])Cc3ncc(C)c(OC)c3C)nc2c1`, the result in [6], in [7], in assay [8] and in [9] was inactive. The Potency result in assay [2], in [3], in assay [4], in assay [5] and in [10] was “inactive” each time.

For `Oc1cc2c(cc1O)C1c3ccc(O)c(O)c3OCC1(O)C2` (stereo unspecified), the Potency entry in assay [1], in [2], in assay [3] and in assay [4] was “inactive” each time.

`C[N+](C)([O-])CCNc1ccc(NCC[N+](C)(C)[O-])c2c1C(=O)c1c(O)ccc(O)c1C2=O`: the Potency entry in [1], in [3] and in assay [4] was “inactive” in each case. Besides, the Potency in assay [2] was 5230 nM (active).

Turning to `OCC(O)C(O)C(O)CO` (stereo unspecified), the Potency entry in assay [1], in assay [2], in assay [3], in [4], in [5] and in assay [10] was “inactive” throughout.

For `C=C(C)[C@@H]1CC[C@]2(C)CC[C@]3(C)[C@H](CC[C@@H]4[C@@]5(C)CC[C@H](O)C(C)(C)[C@H]5CC[C@]43C)[C@@H]12`, the Potency entry in [1], in assay [2], in [3], in [4], in assay [5] and in assay [10] was “inactive” throughout.

As for `O=C1NC(O)CCN1[C@@H]1O[C@H](CO)[C@H](O)[C@H]1O` (stereo partly specified), the Potency result in [1], in [2], in [3], in [4], in assay [5] and in assay [10] was “inactive” each time.

As to `O=C(CN1C(=O)C2(CCCC2)NC[C@H]1c1cc(F)cc(F)c1)Nc1ccc2c(c1)C[C@@]1(C2)C(=O)Nc2ncccc21`, the Potency entry in assay [1], in assay [2], in assay [3], in assay [4] and in assay [5] was “inactive” throughout.

As for `COc1ccnc2[nH]cc(C(=O)C(=O)N3CCN(C(=O)c4ccccc4)C[C@@H]3C)c12`, the Potency entry in assay [1], in assay [2], in assay [3], in assay [4] and in [5] was “inactive” in each case.

Take `C[C@@H](NCc1cc2ccccc2[nH]1)c1cccc2ccccc12`: the Potency entry in [1], in assay [2], in assay [3], in [4] and in assay [5] was “inactive” throughout.

For `N#CC(=C(O)c1ccc(Cl)cc1Cl)c1nc2cc(Cl)ccc2c(=O)[nH]1`, the Potency result in assay [1], in assay [2], in assay [3], in assay [4] and in assay [5] was “inactive” in each case.

For the compound `CC(C)C[C@H](NC(=O)[C@@H](NC(=O)c1cccc(-c2ccccc2)n1)[C@@H](C)O)B(O)O`, the Potency in assay [1] was 132 nM (active); in assay [2] it was 466 nM (active); in [3], 59 nM (active); in assay [4], 41.8 nM (active); in assay [5], 187 nM (active); in [10] it was 23.5 nM (active).
